Compound activity as filed in PubChem BioAssay.
This is a sample that favours compounds with a hit; in the whole collection about 32% have one here.
CYP2C19 inhib = inhibitors of human CYP2C19. CYP2C19 Supersomes, luciferin-H EGE luminescence, 30 min. AID 778. P33261. hit rate 21% among 96,000. inhibition, % at 5 µM;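 active means CYP2C19 inhibition above a set limit at 5 µM in the primary screen, cut at about 50% in these data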
Target sequence (P33261 whole entry, looked up): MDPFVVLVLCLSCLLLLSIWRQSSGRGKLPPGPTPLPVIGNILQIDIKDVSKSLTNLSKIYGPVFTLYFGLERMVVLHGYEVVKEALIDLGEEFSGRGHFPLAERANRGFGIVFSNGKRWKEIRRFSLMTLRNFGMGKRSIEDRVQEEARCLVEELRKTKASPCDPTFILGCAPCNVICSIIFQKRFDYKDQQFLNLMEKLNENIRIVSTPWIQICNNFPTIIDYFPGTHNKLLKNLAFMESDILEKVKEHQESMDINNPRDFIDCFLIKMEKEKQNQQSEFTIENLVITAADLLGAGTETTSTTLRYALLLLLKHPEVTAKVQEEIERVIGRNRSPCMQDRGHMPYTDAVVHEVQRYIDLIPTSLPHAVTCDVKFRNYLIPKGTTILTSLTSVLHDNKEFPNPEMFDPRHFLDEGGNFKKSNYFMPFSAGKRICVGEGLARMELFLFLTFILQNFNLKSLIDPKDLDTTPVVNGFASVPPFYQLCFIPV
PostGolgi ctrl = yeast control strain growth, post-Golgi counter-screen | hit rate 5% among 98,000 | inhibition, % at 10 µM | efflux-deficient yeast background strain, growth absorbance A615, 16 h
PostGolgi yeast = growth inhibition of a yeast mutant, post-Golgi transport screen; hit rate 0.9% among 98,000; post-Golgi transport phenotypic cell assay; inhibition, % at 10 µM;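 further: yeast cells grown in 1536-well plates; yeast grown about 18 h at 30C before absorbance read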
CYP2C9 inh = blocks human cytochrome P450 2C9 | inhibition, % at 5 µM | CYP2C9 Supersomes, luciferin-H conversion, luminescence | hit rate 20% among 96,000;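 active means blocking of liver enzyme CYP2C9 beyond about 50% at 5 µM, limit read from the data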
CYP2C9 act = CYP2C9 (human) activation; recombinant CYP2C9, luciferin-H conversion, luminescence; stronger effect = higher value; factor 1 = untreated enzyme, 0 = blocked; activation factor at 5 µM; hit rate 1.4% among 96,000;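 active means activation factor of 2 or more for CYP2C9 at a 5 µM dose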
CYP2C19 activ = cytochrome P450 2C19 (human) activation. activation factor at 5 µM. 96,000 tested, under 10 active. recombinant CYP2C19, luciferin-H EGE luminescence; stronger effect = higher value; 0 = fully inhibited enzyme, 1 = untreated enzyme. P33261;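 active means activation factor of at least 2 at 5 µM in the primary screen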
Of the large screens only hits and unclear results are named; the others gave an inactive call. Unless noted, no stated cut-off is given here; in the data, active means inhibition above about 30%; inactive means the rest.

O=C(CN(C(=O)Cn1nnc(-c2cccs2)n1)c1cnc2ccccc2c1)NCC1CCCO1 (stereo unspecified)	CYP2C9 inh 75
COc1cc(C(C(=O)NC2CCCCC2)N(Cc2cccs2)C(=O)Cc2c[nH]c3ccccc23)cc(OC)c1OC (stereo unspecified)	CYP2C19 inhib 73.4, CYP2C9 inh 57.5
Cc1cc(NS(=O)(=O)c2ccc(NC(=O)Nc3ccc4c(c3)OCO4)cc2)no1	none (no result: CYP2C19 inhib, CYP2C9 inh, CYP2C9 act, CYP2C19 activ)
O=C(c1ccco1)N1CCN(S(=O)(=O)c2ccc3c(c2)OCCO3)CC1	CYP2C19 inhib 95.5
COc1ccccc1NC(=O)CNC(=O)c1ccc(F)cc1	none
Cc1nn(-c2ccccc2)c(N)c1C(O)(CSc1nccn1C)C(F)(F)F (stereo unspecified)	CYP2C19 inhib 93, CYP2C9 inh 87
O=C(NC1CCS(=O)(=O)C1)OC1CCCCC1 (stereo unspecified)	none (no result: CYP2C19 inhib, CYP2C9 inh, CYP2C9 act, CYP2C19 activ)
O=S(=O)(NCC1CCCO1)c1cc(Br)c(Br)s1 (stereo unspecified)	CYP2C19 inhib 65.6, CYP2C9 act 2
CCN(CC)C(=O)CSc1nnc2sc3ccccc3n12	CYP2C19 inhib 76.6 (no result: PostGolgi ctrl, PostGolgi yeast)
CCS(=O)(=O)Nc1ccc2c(c1)N(C(C)=O)c1ccccc1CC2	CYP2C9 inh 70
CCC(C)(C)n1nnnc1C(c1cccc(C#N)c1)N1CCN(c2cccc(C)c2C)CC1 (stereo unspecified)	none
Cc1nc(=O)c(-c2ccccc2)c(C)n1-c1ccccc1O	none (no result: PostGolgi ctrl, PostGolgi yeast)
O=C1CCC(=O)N1CC(=O)N1c2ccccc2Sc2ccccc21	none
CCCNC(=O)COC(=O)c1ccc(Cl)c(S(=O)(=O)N2CCCC2)c1	none
Cc1cc(C(=O)CSc2nnc(-c3ccccc3F)o2)c(C)n1Cc1cccs1	CYP2C19 inhib 96.2, CYP2C9 inh 77.8
Cc1nc(SCC(=O)NCCc2ccccc2)n[nH]1	none
Cc1onc(-c2ccccc2Cl)c1C(=O)Nc1ccc(-c2nnc3n2CCCCC3)cc1	none
CC1CCCCC1NC(=O)COC(=O)c1ccc(N(C)C)cc1 (stereo unspecified)	CYP2C19 inhib 91.3
N#CC1=C(N)C(C#N)(C#N)C(c2cccnc2)C2CC(c3ccccc3)CC=C12 (stereo unspecified)	PostGolgi yeast 70.8, CYP2C9 inh 63.8
COc1ccccc1-n1cnnc1SCC(=O)c1cc(C)n(Cc2cccs2)c1C	CYP2C19 inhib 97.8, CYP2C9 inh 88.8
CN1CCN(CC(=O)O)CC1	CYP2C9 inh 54
CCc1nnc(NC(=O)CSc2nnc(-c3c[nH]c4ccccc34)n2C)s1	none
CC1=C(C(=O)OC(C)C)C(c2ccc(F)cc2)NC(=O)N1 (stereo unspecified)	CYP2C19 inhib 85
COC(=O)CSc1nnc(C2COc3ccccc3O2)n1-c1ccccc1 (stereo unspecified)	CYP2C19 inhib 58
COc1ccccc1N1CCN(C(=O)CSc2nc(C)c(Cc3ccccc3)c(=O)[nH]2)CC1	none
CC1CN(c2nc3c(c(=O)[nH]c(=O)n3C)n2Cc2ccccc2F)CC(C)O1 (stereo unspecified)	none
c1ccc(-c2n[nH]nc2-c2ccccc2)cc1	PostGolgi ctrl 30.0
COc1ccc2c(c1OC)C(=O)OC2CC(=O)c1ccc(O)cc1 (stereo unspecified)	CYP2C19 inhib 72
CCCC(=O)Nc1cc(-c2nnc(OC)c3ccccc23)ccc1N1CCCCC1	PostGolgi ctrl 42.8
CCOC(=O)CNC(=O)CSc1nnnn1-c1ccc(C)c(C)c1	CYP2C9 act 2.6
OC1(c2cccc(C(F)(F)F)c2)CCN(c2ncnc3c2[nH]c2ccccc23)CC1	none (no result: CYP2C19 inhib, CYP2C9 inh, CYP2C9 act, CYP2C19 activ)
Cn1ncc(Cl)c1C(=O)N1CCc2ccccc21	none
CCN1C(=O)C(C)S/C1=N\S(=O)(=O)c1ccc(Cl)s1 (stereo unspecified)	CYP2C19 inhib 70.0
CCN1C2=C(C(=O)CCC2)C(c2ccc(O)cc2)C2=C1CCCC2=O	none
O=C1C(NS(=O)(=O)c2cccs2)=C(N2CCN(c3cccc(Cl)c3)CC2)C(=O)c2ccccc21	CYP2C19 inhib 51.2, CYP2C9 inh 77.6
CCOC(=O)CNC(=O)C(NC(=O)C1CCC(C)CC1)C(C)CC (stereo unspecified)	none
O=C(COC(=O)c1ccc(Cl)c(S(=O)(=O)N2CCCC2)c1)NC1CCCC1	CYP2C19 inhib 65
O=C(Cc1ccccc1)NCCSCc1ccc(Cl)cc1	CYP2C9 inh 63
O=C(CN1CCN(Cc2ccccc2)CC1)c1ccc(Br)cc1	none
CCC1CCc2c(sc3ncnc(N4CCOCC4)c23)C1 (stereo unspecified)	CYP2C19 inhib 89.1
Cn1nccc1/C=C(/C#N)S(=O)(=O)c1ccccc1	none
N#CC(c1ccc(Cl)cc1)c1ccc(Cl)nn1 (stereo unspecified)	CYP2C19 inhib 53.0
CCOC(=O)NC1(C(F)(F)F)C(=O)N(Cc2ccccc2)C2=C1C(=O)CC(C)(C)C2 (stereo unspecified)	CYP2C19 inhib 71
COC(=O)c1nn(-c2ccccc2)c(Cl)c1/C=N/OCc1ccc(C)cc1	none
CCCCCOc1ccc2oc(=O)c3c(c2c1)CCCN3C(=O)CN1CCCC(C(=O)OCC)C1 (stereo unspecified)	CYP2C19 inhib 76, CYP2C9 inh 94
Cc1cc(C)nc(Sc2ccc3nnc(C(F)(F)C(F)(F)C(F)(F)F)n3n2)n1	CYP2C19 inhib 58, CYP2C9 inh 63
COc1ccc(C(c2nnnn2CCc2ccccc2)N2CCN(C3CCCC3)CC2)cc1OC (stereo unspecified)	none
O=[N+]([O-])c1ccc2nc(-c3ccccc3)n(OCc3ccc(Cl)cc3)c2c1	none
CCCC(=O)Nc1cc(-c2nn(C)c(=O)c3ccccc23)ccc1OC	none
O=C(CCCc1ccccc1)Nc1cccnc1	CYP2C19 inhib 74.9, CYP2C9 inh 50.3
COc1ccccc1NC(=O)CCSc1nnnn1C	none
CCS(=O)CCSC(=N)N (stereo unspecified)	none
COc1ccc(CNCc2cc3c(C(C)(C)C)nn(-c4ccccc4)c3[nH]c2=O)cc1	CYP2C9 inh 59
CNC(=S)NNC(=O)c1cccn(Cc2cccc(Cl)c2)c1=O	none
Cc1ccc(N=C2NC(=O)CS2)c(C)c1	none
COc1ccc(NC(=O)NC(C(F)(F)F)C(F)(F)F)cc1	none
Cc1noc(C)c1S(=O)(=O)Nc1ccc(C(=O)N2CCc3ccccc3C2)cc1	CYP2C9 inh 58.9
Cc1cc(=O)oc2cc(OCC(=O)NCc3ccccn3)ccc12	none
CCOC(=O)N1CCC(N2C(=O)c3ccccc3C2Nc2c(C)cccc2C)CC1 (stereo unspecified)	CYP2C19 inhib 95, CYP2C9 inh 94
Cn1c(=O)c2c(ncn2CC(=O)NCc2cccnc2)n(C)c1=O	none
CS(=O)(=O)N(Cc1ccccc1)c1ccc(C(=O)NC2CCCCC2O)cc1 (stereo unspecified)	CYP2C19 inhib 52
CCc1ccc(OCc2nnc(NC(=O)c3cccs3)s2)cc1	none
CC(=O)c1c(C(C)=O)c(C)n(-c2ccc(N)cc2)c1C	none
